From PubChem BioAssay
Many of the other results were omitted from the sample, so hits are more common in it than they were.
NOMO-1 viab: STK33 inhibitor candidate reducing NOMO-1 cell viability. NOMO-1 AML viability, CellTiter-Glo luminescence, 72 h. inhibition, % (concentration not given with the values). actives 7.5% (n = 37,000). AID 2330; in the data active = inhibition above about 80%; inconclusive = no clear call, values can overlap the other calls
STK33 kin inh: blocks human STK33 kinase activity; ADP-Glo luminescence, MBP substrate; inhibition, % at 12.5 µM; actives 0.44% (n = 27,000); Q9BYT3; in the data active = inhibition above about 20%; inconclusive = no clear call, values can overlap the other calls
Target sequence (Q9BYT3 whole entry, looked up): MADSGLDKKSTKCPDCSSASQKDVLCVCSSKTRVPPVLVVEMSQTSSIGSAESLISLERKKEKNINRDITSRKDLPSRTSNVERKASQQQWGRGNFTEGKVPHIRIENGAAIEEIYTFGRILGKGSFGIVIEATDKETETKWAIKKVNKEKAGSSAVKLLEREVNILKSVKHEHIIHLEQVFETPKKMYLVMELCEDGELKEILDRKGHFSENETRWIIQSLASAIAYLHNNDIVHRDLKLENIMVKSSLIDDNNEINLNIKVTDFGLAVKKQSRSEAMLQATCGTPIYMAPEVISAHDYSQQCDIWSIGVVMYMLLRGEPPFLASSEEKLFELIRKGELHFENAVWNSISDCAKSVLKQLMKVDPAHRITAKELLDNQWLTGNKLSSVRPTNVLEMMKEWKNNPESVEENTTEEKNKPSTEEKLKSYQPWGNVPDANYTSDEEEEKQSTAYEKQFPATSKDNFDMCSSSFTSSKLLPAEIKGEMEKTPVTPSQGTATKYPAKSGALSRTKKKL
PD-1 reverse act: activators reversing PD-1 mediated T-cell inhibition. primary human CD4 T cells, PD-L1 beads, CellTiter-Glo 96 h. 29,000 tested, under 10 active. activation, % (test concentration not listed); call rule not given here
Each line names hits and unclear results; the compound was inactive in the other large screens.

Oc1ccccc1CNCc1ccccn1	NOMO-1 viab 115 (no result: STK33 kin inh)
Cc1ccccc1OCC(=O)Nc1ccc(O)cc1C(=O)O	none
C[C@@H]1CN([C@@H](C)CO)C(=O)c2cc(NC(=O)Nc3ccc4c(c3)OCO4)ccc2O[C@@H]1CN(C)Cc1ccc(C(=O)Nc2ccccc2N)cc1	NOMO-1 viab 108 (no result: STK33 kin inh)
COc1ccc(NC(=O)Nc2ccc3c(c2)CC(=O)N([C@@H](C)CO)C[C@H](C)[C@@H](CN(C)Cc2ccc(C(=O)Nc4ccccc4N)cc2)O3)cc1	none (no result: STK33 kin inh)
CS(=O)(=O)N(CC(=O)Nc1ccc(I)cc1)c1ccc(Cl)c(Cl)c1	NOMO-1 viab 90
O=C(c1cccs1)N1CCCn2c(SCc3ccccc3)nnc21	none (no result: STK33 kin inh)
C[C@H](CO)N1C[C@H](C)[C@@H](CN(C)Cc2ccc(Oc3ccccc3)cc2)Oc2c(NC(=O)Nc3ccc(C(F)(F)F)cc3)cccc2C1=O	NOMO-1 viab 96.9 (no result: STK33 kin inh, PD-1 reverse act)
Cc1ccc(S(=O)(=O)N(C)C[C@H]2Oc3c(NC(=O)c4nc5ccccc5s4)cccc3C(=O)N([C@@H](C)CO)C[C@@H]2C)cc1	none (no result: STK33 kin inh, PD-1 reverse act)
C[C@H](CO)N1C[C@H](C)[C@H](CN(C)S(=O)(=O)c2ccc(F)cc2)Oc2ccc(NC(=O)Nc3ccc(C(F)(F)F)cc3)cc2CC1=O	NOMO-1 viab 119
C[C@H](CO)N1C[C@H](C)[C@H](CN(C)Cc2ccc(Oc3ccccc3)cc2)Oc2c(NC(=O)Nc3ccc(C(F)(F)F)cc3)cccc2C1=O	NOMO-1 viab 117.4 (no result: STK33 kin inh)
COc1ccc(C(=O)N(CCCCN2C(=O)c3ccccc3C2=O)c2ccc(C)cc2)cc1	none (no result: STK33 kin inh)
C[C@@H]1CN([C@@H](C)CO)C(=O)c2cc(NC(=O)Nc3ccc(C(F)(F)F)cc3)ccc2O[C@@H]1CN(C)C(=O)Nc1ccccc1	none (no result: STK33 kin inh, PD-1 reverse act)
CC(=O)c1ccc(NC(=O)CSc2nc3ccc(NC(=O)c4ccccc4Cl)cc3s2)cc1	none
Cc1cc(C(=O)CSc2nnc3sc4ccccc4n23)c(C)n1Cc1ccccc1	none
C[C@@H]1CN([C@H](C)CO)C(=O)Cc2cc(NC(=O)Nc3ccc4c(c3)OCO4)ccc2O[C@@H]1CN(C)Cc1ccc(C(F)(F)F)cc1	NOMO-1 viab 81.0
Cc1ccc(S(=O)(=O)N2C(=O)CCC2C(=O)Nc2ccccc2-c2ccccc2)cc1 (stereo not given)	none
CC(=O)N/C(=C/c1ccc(Cl)c(Cl)c1)C(=O)O	none
Cc1ccccc1NC(=O)CSc1nc(-c2ccc(Cl)cc2)cc(C(F)(F)F)n1	NOMO-1 viab 95 (no result: PD-1 reverse act)
Cc1ccc(S(=O)(=O)Nc2ccc3c(c2)C(=O)N([C@H](C)CO)C[C@H](C)[C@@H](CN(C)Cc2ccc(Cl)c(Cl)c2)OCCCC[C@@H](C)O3)cc1	none (no result: PD-1 reverse act)
C[C@H]1CN([C@@H](C)CO)C(=O)Cc2cc(NS(=O)(=O)c3ccccc3)ccc2O[C@@H]1CN(C)Cc1ccccc1	none
CNC(=O)C1OC(C)(C(C)(C)C)OC1C(=O)NC (stereo not given)	none (no result: STK33 kin inh)
CCOC(=O)c1c(N(C)C)ccc(C2C=CNC(=O)N2)c1C (stereo not given)	none (no result: STK33 kin inh)
COc1cc(C(=O)NC2(C(F)(F)F)C(=O)N(Cc3ccco3)C3=C2C(=O)CC(C)(C)C3)cc(OC)c1OC (stereo not given)	none
COc1ccc(CN(C)C[C@H]2Oc3ccc(NC(=O)Nc4cccc5ccccc45)cc3C(=O)N([C@@H](C)CO)C[C@H]2C)cc1	none (no result: STK33 kin inh)
CCN(CC(=O)Nc1cccc2ccccc12)S(=O)(=O)c1ccc2ccccc2c1	none (no result: PD-1 reverse act)
Cc1ccc(N(CC(=O)NCc2ccco2)S(=O)(=O)c2ccc(C)cc2)cc1	none
C[C@@H]1CCCCO[C@@H](CN(C)Cc2ccccc2)[C@@H](C)CN([C@H](C)CO)C(=O)c2cc(NC(=O)Cc3ccccc3)ccc2O1	none
COc1ccccc1OCC(=O)Nc1sc2c(c1C#N)CCCCC2	none
Cc1cccc(NC(c2ccc([N+](=O)[O-])cc2)c2ccc3ccc(C)nc3c2O)n1 (stereo not given)	NOMO-1 viab 112 (no result: PD-1 reverse act)
CC(=O)OC(CCCCc1ccc(O)c(O)c1)CCc1ccc(O)c(O)c1 (stereo not given)	none
CNC(=O)c1ccccc1S(=O)c1cccc2cccc(C(=O)O)c12 (stereo not given)	none (no result: STK33 kin inh)
CC(=O)Nc1nc(C23CC4CC(CC(C4)C2)C3)cs1	none (no result: STK33 kin inh)
C[C@H](CO)N1C[C@H](C)[C@@H](CN(C)Cc2ccc(C(=O)O)cc2)Oc2c(NC(=O)c3ccc(-c4nccs4)cc3)cccc2C1=O	none (no result: STK33 kin inh)
C[C@H]1CN([C@@H](C)CO)C(=O)Cc2cc(NC(=O)Cc3ccccc3)ccc2O[C@H]1CN(C)Cc1ccc(Oc2ccccc2)cc1	none
C[C@H](CO)N1C[C@H](C)[C@@H](CN(C)Cc2ccc(C(F)(F)F)cc2)Oc2c(NC(=O)Nc3ccccc3)cccc2C1=O	NOMO-1 viab 92.8 (no result: STK33 kin inh, PD-1 reverse act)
COc1ccc(-c2cc(C)nc(SCC(=O)Nc3cccc(Cl)c3Cl)n2)cc1	none
COc1ncccc1C(=O)Nc1ccc(F)cc1F	none (no result: STK33 kin inh)
C[C@H](CO)N1C[C@H](C)[C@@H](CN(C)Cc2ccc(Oc3ccccc3)cc2)Oc2c(NC(=O)C3CCCCC3)cccc2C1=O	NOMO-1 viab 88 (no result: STK33 kin inh)
CC(=O)Nc1ccc(NC(=O)CCCN2C(=O)c3ccccc3C2=O)cc1	none
CC(=O)O[C@H]1[C@H](Oc2ccccc2COC(=O)C2(O)C=CCCC2=O)O[C@H](COC(=O)C2(O)C=CCCC2=O)[C@@H](O)[C@@H]1O (stereo not given in full)	none (no result: NOMO-1 viab, PD-1 reverse act)
COc1ccc(NC(=O)CSc2ccccn2)cc1Cl	none (no result: PD-1 reverse act)
CC(C)(C)c1ccc(C(=O)N2CCCC2)cc1	none
Cc1ccc(NC(=O)CN(c2ccc(Cl)c(C(F)(F)F)c2)S(C)(=O)=O)cc1	NOMO-1 viab 91
O=C(CCCN1C(=O)c2ccccc2C1=O)Nc1ccc(Nc2ccccc2)cc1	NOMO-1 viab 102.4
Cc1ccc(OCCCn2cnc3ccccc3c2=O)c([N+](=O)[O-])c1	none (no result: PD-1 reverse act)
Cc1cc(=S)nc(-c2ccccn2)[nH]1	NOMO-1 viab 112 (no result: STK33 kin inh)
C[C@@H]1CN([C@@H](C)CO)C(=O)c2cccc(NC(=O)C3CC3)c2O[C@H]1CN(C)Cc1ccc(Oc2ccccc2)cc1	NOMO-1 viab 100 (no result: STK33 kin inh)
COC(Cc1nc2ccccc2s1)C(=O)O (stereo not given)	NOMO-1 viab inconclusive
C[C@H](CO)N1C[C@H](C)[C@H](CN(C)Cc2ccc(C(F)(F)F)cc2)Oc2c(NC(=O)CCCCCC(=O)Nc3ccccc3N)cccc2C1=O	NOMO-1 viab 114.6 (no result: STK33 kin inh)
C[C@@H]1CN([C@@H](C)CO)C(=O)c2cccc(NC(=O)c3ccc(-c4nccs4)cc3)c2O[C@@H]1CN(C)Cc1ccccc1	none (no result: STK33 kin inh)
Cc1sc2nc(SCC(=O)N3CCC(c4noc5ccc(F)cc45)CC3)n(-c3ccccc3)c(=O)c2c1C	none (no result: PD-1 reverse act)
